Screen size: about 5,500 compounds; about 2,000 (36%) were called active. Inconclusive results (about 18%) are left out. Cut-off read from the data, not from the text of the source: active = normalized growth mostly below about 0.91 (no sharp cut-off); inconclusive = no clear call, values can overlap the other calls; inactive = mostly above about 0.92. The list shows a part of the results.
Assay: chemical genetic growth profiling, strain panel (AID 1159580);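 note: tested at 20 µM; growth read once vehicle control cultures reached saturation at 30 °C; 1 = growth at the plate median or of vehicle wells; lower values mean less growth of the strain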
Conditions: S. cerevisiae deletion strains, growth OD

Measured: normalized growth

CCOP(=S)(OCC)Oc1nc(Cl)c(Cl)cc1Cl
active: locus YBR009C, strain hhf1, hits give low values 0.873 | locus YDR137W, strain rgp1, hits give low values 0.832 | locus YDR392W, strain spt3, hits give low values 0.615 | locus YER155C, strain BEM2 (second series), hits give low values 0.748 | locus YHR142W, strain chs7, hits give low values 0.847 | locus YJL164C, strain tpk1, hits give low values 0.914
inactive: locus YAL013W, strain DEP1, hits give low values 1.01 | locus YAL021C, strain ccr4, hits give low values 0.974 | locus YAL026C, strain drs2, hits give low values 0.941 | locus YAL030W, strain snc1, hits give low values 0.951 | locus YBL061C, strain skt5, hits give low values 0.964 | locus YBR021W, strain FUR4, hits give low values 1.01 | locus YBR023C, strain chs3, hits give low values 0.963 | locus YBR171W, strain sec66, hits give low values 0.95 | locus YBR229C, strain ROT2, hits give low values 0.997 | locus YBR231C, strain swc5, hits give low values 0.963 | locus YBR279W, strain paf1, hits give low values 0.98 | locus YCL011C, strain gbp2, hits give low values 0.938 | locus YCL016C, strain dcc1, hits give low values 0.981 | locus YCL029C, strain bik1, hits give low values 0.99 | locus YCL069W, strain vba3, hits give low values 0.972 | locus YCR088W, strain abp1, hits give low values 0.951 | locus YDL005C, strain med2, hits give low values 0.968 | locus YDL035C, strain GPR1, hits give low values 1.03 | locus YDL040C, strain nat1, hits give low values 0.955 | locus YDL074C, strain BRE1, hits give low values 0.985 | locus YDL101C, strain DUN1, hits give low values 1.01 | locus YDL134C, strain PPH21, hits give low values 0.988 | locus YDL185W, strain tfp1, hits give low values 0.994 | locus YDL192W, strain arf1, hits give low values 0.989 | locus YDR001C, strain nth1, hits give low values 0.948 | locus YDR069C, strain doa4, hits give low values 0.949 | locus YDR101C, strain arx1, hits give low values 0.981 | locus YDR150W, strain NUM1, hits give low values 1.01 | locus YDR159W, strain sac3, hits give low values 0.952 | locus YDR162C, strain NBP2, hits give low values 1.01 | locus YDR195W, strain ref2 1.03 | locus YDR297W, strain sur2, hits give low values 0.957 | locus YDR318W, strain mcm21, hits give low values 0.981 | locus YDR334W, strain swr1, hits give low values 0.947 | locus YDR335W, strain msn5, hits give low values 0.973 | locus YDR388W, hits give low values 0.986 | locus YDR502C, strain sam2, hits give low values 0.988 | locus YEL003W, strain gim4, hits give low values 0.964 | locus YEL037C, strain rad23, hits give low values 0.959 | locus YEL061C, strain CIN8 (second series), hits give low values 0.957 | locus YEL061C, strain CIN8, hits give low values 1 | locus YER015W, strain faa2, hits give low values 0.964 | locus YER016W, strain bim1, hits give low values 0.973 | locus YER110C, hits give low values 0.993 | locus YER111C, strain swi4, hits give low values 0.958 | locus YER155C, strain BEM2, hits give low values 1 | locus YER167W, strain BCK2, hits give low values 1.01 | locus YFR010W, strain ubp6, hits give low values 0.961 | locus YGL078C, strain dbp3, hits give low values 0.98 | locus YGL086W, strain mad1, hits give low values 0.987 | locus YGL167C, strain pmr1, hits give low values 0.947 | locus YGL173C, strain kem1, hits give low values 0.977 | locus YGL227W, strain vid30, hits give low values 0.935 | locus YGL240W, strain doc1, hits give low values 0.949 | locus YGL248W, strain PDE1, hits give low values 1.01 | locus YGL253W, strain hxk2, hits give low values 0.948 | locus YGR078C, strain PAC10, hits give low values 0.987 | locus YGR135W, strain pre9, hits give low values 0.986 | locus YGR229C, strain SMI1, hits give low values 0.98 | locus YGR252W, strain gcn5, hits give low values 0.976 | locus YHR013C, strain ard1, hits give low values 1.07 | locus YHR027C, strain rpn1, hits give low values 0.966 | locus YHR030C, strain SLT2, hits give low values 1.01 | locus YHR079C, strain IRE1 (second series), hits give low values 0.991 | locus YHR094C, strain hxt1, hits give low values 0.983 | locus YHR129C, strain ARP1, hits give low values 0.995 | locus YHR200W, strain rpn10, hits give low values 0.986 | locus YIL066C, strain RNR3, hits give low values 0.991 | locus YIL073C, strain SPO22, hits give low values 0.961 | locus YIL125W, strain kgd1, hits give low values 0.981 | locus YIR030C, strain dcg1, hits give low values 0.991 | locus YJL092W, strain hpr5, hits give low values 0.959 | locus YJL095W, strain BCK1 (second series), hits give low values 0.949 | locus YJL095W, strain BCK1, hits give low values 0.973 | locus YJL115W, strain asf1, hits give low values 0.971 | locus YJL129C, strain trk1, hits give low values 0.921 | locus YJL134W, strain LCB3, hits give low values 1.01 | locus YJL154C, strain vps35, hits give low values 0.937 | locus YJL166W, strain qcr8, hits give low values 0.961 | locus YJL168C, strain set2, hits give low values 0.988 | locus YJL187C, strain SWE1 (second series), hits give low values 0.996 | locus YJR043C, strain POL32, hits give low values 1.02

Reference: PubChem BioAssay AID1159580 (chemical genetic matrix, 2015)
